The list is not random: actives were taken first. Their share in the collection is about 1.1%.
GRP78 ERSR act = induces the endoplasmic reticulum stress response in human glioma cells; U87-MG GRP78 promoter luciferase reporter, 16 h; Potency, µM, inactives show top-dose activation, hits mostly activators; 420,000 tested, 0.02% active; AID 602332; further: series mostly up to about 76 µM; % of control where 0% means no effect; nearly all actives have a fitted effect of over 35% in size
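ERSR induction read as luciferase luminescence (Bright-Glo, 10 min at room temperature) in stably transfected human U87-MG glioma cells exposed to compounds for 16 h, using GRP78 as sensor.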
ALOX12 inh = blocks human arachidonate 12S-lipoxygenase; 580,000 tested, 1.1% active; purified 12hLO, xylenol orange hydroperoxide absorbance; Potency, µM (titrated, usually from 108 µM), for inactives: top-dose activity change, negative = inhibition, actives largely listed as inhibitors; AID 1671190; P18054; further: on the % scale 0 is the no-effect control and ±100 the full control effect
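Purified human 12hLO (150 nM final) in 25 mM Hepes, 0.01% Triton X-100, pH 7.0 was preincubated 15 min at room temperature with compound. Then 40 uM arachidonic acid was added, 30 min. Hydroperoxide was read by Fe-XO absorbance ratio 573/405 nm.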
Chronic BCR inh = blocks chronic active B-cell receptor signaling; ABC-DLBCL IkBa-CBG/CBR reporter, luminescence ratio, 4 h; Potency, µM (highest dose often 46.1 µM), inactives show top-dose activity change, negative = inhibition, most hits filed as inhibitors; 340,000 tested, 0.05% active; active means well fitted inhibition curve with a large enough effect in the signal ratio, with a control signal flat, not every such curve was filed as active; inconclusive means small, poorly fitted or top-dose-only effect, or effect the other way, or a change in a side signal; the % refers to the signal ratio;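 further: plate controls were basal doxycycline-induced cells for no effect and cells given 10 µM MG132 for full effect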
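Cell line TMD8 (human ABC DLBCL), stably expressing tet-inducible CBG68-IkBa fusion and CBR; IMDM/0.5% FBS; cpd up to 46 uM; dox induction, 4 h, 37C/5% CO2; dual luminescence; green/red ratio; MG132 control.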
Anesthetic bind = candidate novel general anesthetic via apoferritin binding | P02791 | apoferritin/1-aminoanthracene competitive binding, fluorescence | Potency, µM (titrated, usually from 77.5 µM), for inactives: at the highest dose activity change, negative = displacement, actives largely listed as inhibitors | 350,000 tested, 0.074% active | AID 485281; further: on the % scale 0 is the no-effect control and ±100 the full control effect; nearly all actives have a fitted effect of over 20% in size
Target sequence (P02791 2-175 limits assumed): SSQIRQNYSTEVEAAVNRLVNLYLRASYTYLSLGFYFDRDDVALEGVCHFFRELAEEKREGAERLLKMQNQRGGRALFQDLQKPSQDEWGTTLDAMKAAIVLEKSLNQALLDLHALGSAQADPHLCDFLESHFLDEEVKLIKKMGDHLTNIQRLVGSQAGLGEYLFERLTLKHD
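Horse-spleen apoferritin (10 uM) in 50% saturated 1-aminoanthracene in PBS was incubated 10 min at room temperature with compound. Fluorescence (ex 380, em 535 nm) was normalized to free and bound 1-AMA, with concentration-response fitted by a four-parameter Hill equation.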
Starred values were filed as active, the others as inactive; ? = inconclusive; / = no result shown; ! = not confirmed by another sample; [ ] = another dose, or the depositor's remark. Unless noted, the call rests on the fitted dose curve; in most records, active means well fitted curve in the direction sought with a large enough effect; inconclusive means small, poorly fitted or top-dose-only effect, or another doubt; inactive means no such curve, though single readings can be large; an effect the other way counts as inactive or inconclusive. Potency means the concentration at half of the fitted maximal effect.

SMILES	GRP78 ERSR act	ALOX12 inh	Chronic BCR inh	Anesthetic bind
CCCCn1c(O)c(/C=C/C=C/C=Nc2ccccc2)sc1=S	?	13µM*	?	?
CN1CCN2c3ccccc3Cc3ccccc3C2C1 (configuration not stated)	35µM*!	?	?	6%
CCOC(=O)C1=C(CN2CCN(c3ccc(C)cc3C)CC2)NC(=O)NC1c1ccc(OC)cc1 (configuration not stated)	-1%	45µM*	/	?
CCOC(=O)COc1ccc(/C=C2\C(=O)NC(=S)N(c3ccc(OC)cc3)C2=O)cc1OC	-2%	0%	4%	-14%
Cc1nc(-c2ccccc2Br)cc([C@H]2CN3CC[C@H]2C[C@@H]3CNC(=O)c2ccccc2)n1	/	8%	/	/
O=C1C(I)=CC(=C(c2cc(I)c(O)c(I)c2)c2ccccc2C(=O)O)C=C1I	8%	5.1µM*	/	/
COc1ccc(C2=NCC(=O)N(CC(=O)Nc3ccc(F)cc3)c3sc4c(c32)CCCC4)cc1	/	-4%	/	/
NS(=O)(=O)c1ccc(N=Nc2c(O)[nH]c(=S)[nH]c2=O)cc1	-4%	40µM*	?	-6%
CCOC(=O)c1c(C)n(Cc2ccc3c(c2)OCO3)c2ccc(O)cc12	7%	?	?	-13%
CCOP(=O)(Nc1ccc2c(c1)C(=NNC(N)=S)c1ccccc1-2)OCC	-4%	22µM*	/	/
O=c1cc[se]c2ccccc12	/	-7%	/	/
O=C1NC(=S)NC(=O)C1c1ccccc1	-4%	32µM*	/	/
O=c1[nH]c(=S)[nH]c(O)c1N=Nc1cccc(S(=O)(=O)N2CCOCC2)c1	-1%	40µM*	-5%	-7%
CC(=O)NC[C@H]1C[C@@H]2CCN1C[C@@H]2c1cc(-c2cccs2)nc(C)n1	/	41%[176 µM]	/	/
COc1ccc2c(c1)C1(CCN(C(=O)c3ccccc3C)C1)C(=O)N2 (configuration not stated)	/	12%	/	/
COCC(=O)NC[C@H]1C[C@@H]2CCN1C[C@@H]2c1cc(-c2ccccc2OC)nc(C)n1	/	50%[176 µM]	/	/
CCCCCCCCCC(CC)c1ccc(S(=O)(=O)O)cc1 (configuration not stated)	-3%	23µM*	/	/
C#CCN1CCN(c2cccc(C)c2)CC1	/	10%	/	/
Cc1nc(-c2ccccc2Br)cc([C@H]2CN3CC[C@H]2C[C@@H]3CNC(=O)Nc2ccccc2)n1	/	11µM*	/	/
O=c1[nH]sc2cc(F)ccc12	-6%	40µM*	?	-4%
O=C1NC(=S)NC(=O)C12C(c1ccccc1)NC(=S)NC2c1ccccc1 (configuration not stated)	-2%	?	-1%	-6%
O=C1C2CC=CCC2C(=O)N1SC(Cl)(Cl)Cl (configuration not stated)	-12%	40µM*	/	/
COc1ccc(C(=O)C(C)(C)NO)cc1	-5%	5µM*	0%	-7%
COc1cc2c(cc1OCc1ccccc1)N(C(=O)CC(C)C)CC21CCN(C)CC1	/	22%[176 µM]	/	/
Fc1ccc(C(OCCN2CCN(CCCc3ccccc3)CC2)c2ccc(F)cc2)cc1	-8%	2.7µM*!	/	-2%[29.3 µM]
SMILES	GRP78 ERSR act	ALOX12 inh	Chronic BCR inh	Anesthetic bind
CN(Cc1ccccc1)C[C@H]1CN2CC[C@H]1C[C@@H]2CNC(=O)Nc1ccccc1	/	-4%[176 µM]	/	/
COc1ccc(CN2CCN(C(=O)Cc3ccccc3)CC2)cc1Br	-2%	0.63µM*	-10%	-16%
Cc1ccc(C(=O)N2CCC3(CC2)c2nccn2-c2ccccc2CN3CC(C)C)cc1F	/	7%	/	/
O=C1CC(CO)CN1 (configuration not stated)	/	-7%	/	/
COCC1CN(C2CCC2)CC12CCN(Cc1cccnc1)CC2 (configuration not stated)	/	92%	/	/
Cc1ccc(C(=O)NC[C@H]2C[C@@H]3CCN2C[C@@H]3c2cc(C3CCCCC3)nn2C)cc1	/	3%[176 µM]	/	/
c1ccc(CN2CCC3(CC(c4cccnc4)=NO3)C2)nc1 (configuration not stated)	/	-13%[6.33 µM]	/	/
CC1OC(OC2C(O)CC(OC3C(O)CC(OC4CCC5(C)C(CC[C@@H]6[C@@H]5CCC5(C)C(C7=CC(=O)OC7)CCC65O)C4)OC3C)OC2C)CC(O)C1O (some centres not stated)	/	4%	/	/
COc1ccc(-c2ccc3c(c2)CN(c2cccc(Cl)c2)Cc2cnnn2-3)cc1	-4%	18µM*	/	/
CCN(CC)c1ccc(/C=C2\C(=O)NC(=O)N(Cc3ccco3)C2=O)cc1	-5%	45µM*	-3%	?
N[C@H](CCP(=O)(O)O)C(=O)O	1%	3.5µM*!	/	/
CCCn1c(C)c(C(=O)OCc2ccccc2)c2cc(O)ccc21	/	35µM*	/	/
COc1ccc(C(=O)C23CN4CN(CN(C4)C2)C3)cc1	-2%	-7%	-9%	-5%
COc1ccc(S(=O)(=O)NC[C@H]2C[C@@H]3CCN2C[C@@H]3CN2CCC(Cc3ccccc3)CC2)cc1	/	20µM*	/	/
CC(=O)OCC1=C(C(=O)O)N2C(=O)[C@@H](N)[C@H]2SC1	/	-5%[57.4 µM]	/	/
O[C@H]1[C@H](NCC2CCCC2)[C@@H](c2ccccc2)C[C@H]1O	/	18%[176 µM]	/	/
CC(C)(C)c1ccc(-c2cn(C[C@H]3CC4CCN3C[C@@H]4C(=O)Nc3ccccc3)nn2)cc1 (some centres not stated)	/	5%	/	/
O=[N+]([O-])c1ccccc1CNCCc1c[nH]c2ccccc12	4%	0.56µM*	-15%	-20%
CNCC(N)C(=O)O (configuration not stated)	-1%	11%	/	-3%
Cc1[nH]c2ccc(C34CC5CC(CC(C5)C3)C4)cc2c1CCN	/	32µM*	/	/
Cc1cccc(-n2c(/C=C/c3ccccc3O)nc3ccccc3c2=O)c1	-4%	-42%	/	40%
CCOC(=O)Cc1ccccc1	/	-2%[176 µM]	/	/
CN(C)P(=NC(=S)c1cccn1C)(N(C)C)N(C)C	-4%	40µM*	/	-9%
Cn1c(O)c(/C=C/C=Nc2ccccc2)c(=O)n(C)c1=S	-4%	-6%	25%	1%
Cn1cccc1/C=C1/C(=O)NC(=S)N(Cc2ccc(F)cc2)C1=O	-4%	10µM*	6%	-12%
SMILES	GRP78 ERSR act	ALOX12 inh	Chronic BCR inh	Anesthetic bind
CS(=O)(=O)N1CCC2(C1)N=C(c1cccnc1)C(=O)N2 (configuration not stated)	/	26%[176 µM]	/	/
O=C(Cc1cccs1)N1Cc2ccccc2-n2nncc2C1	0%	40µM*	/	/
O=C1NC(=O)C(=Cc2ccc(SC3CCCCC3)o2)C(=O)N1	-14%	22µM*	0%	?
Cc1ncc2c(n1)C[C@@H]1CC[C@H]2N1C(=O)c1ccc2c(c1)OCO2	/	9%	/	/
COc1cc2c(cc1Oc1cccc(N(C)C)c1)NC(=O)C21CCN(Cc2ccccc2)CC1	/	89µM*	/	/
O=C(c1ccc2c(c1)OCO2)N1[C@H]2CC[C@@H]1c1cnc(-c3ccccc3)nc1C2	/	-5%	/	/
c1ccc(CCCN2CCN(CCOC(c3ccccc3)c3ccccc3)CC2)cc1	-7%	?	/	/
Cc1c(C=O)c2ccccc2n1Cc1ccccc1	-4%	0%	0%	-11%
CC1=C(O)C(=O)C=C2C1=CC=C1C2(C)CCC2(C)C3CC(C)(C(=O)O)CCC3(C)CCC12C (configuration not stated)	-14%	4.5µM*	/	/
Cc1ccc(S(=O)(=O)Cc2ccc(C(=O)N3CCN(c4cccc(C)c4C)CC3)o2)cc1	-5%	2%[57.4 µM]	13µM*	2%
COc1cccc(CN2CCCCCCNC(=O)[C@@H]3CCC[C@@H]32)n1	/	281%	/	/
c1ccc(C2=NOC3(CCCN(Cc4ccccn4)C3)C2)cc1 (configuration not stated)	/	-7%[6.33 µM]	/	/
